Assay results: PubChem BioAssay AID2157 (National Center for Advancing Translational Sciences (NCATS), 2009)
Inconclusive results are not listed. The source made the active and inactive calls. Calls follow the shape of the dose curve; as a rule, active = well fitted inhibition curve with a large enough effect; inconclusive = small, poorly fitted or top-dose-only effect; inactive = no such curve, though single readings can be large or run the other way.

biological target: Polyunsaturated fatty acid lipoxygenase ALOX15 (Homo sapiens) (UniProt P16050); test: Confirmation qHTS Assay for Inhibitors of 15-hLO (15-human lipoxygenase); settings: purified enzyme, xylenol orange hydroperoxide absorbance; max response: stronger effect = lower value
Sequence (P16050 whole entry, looked up): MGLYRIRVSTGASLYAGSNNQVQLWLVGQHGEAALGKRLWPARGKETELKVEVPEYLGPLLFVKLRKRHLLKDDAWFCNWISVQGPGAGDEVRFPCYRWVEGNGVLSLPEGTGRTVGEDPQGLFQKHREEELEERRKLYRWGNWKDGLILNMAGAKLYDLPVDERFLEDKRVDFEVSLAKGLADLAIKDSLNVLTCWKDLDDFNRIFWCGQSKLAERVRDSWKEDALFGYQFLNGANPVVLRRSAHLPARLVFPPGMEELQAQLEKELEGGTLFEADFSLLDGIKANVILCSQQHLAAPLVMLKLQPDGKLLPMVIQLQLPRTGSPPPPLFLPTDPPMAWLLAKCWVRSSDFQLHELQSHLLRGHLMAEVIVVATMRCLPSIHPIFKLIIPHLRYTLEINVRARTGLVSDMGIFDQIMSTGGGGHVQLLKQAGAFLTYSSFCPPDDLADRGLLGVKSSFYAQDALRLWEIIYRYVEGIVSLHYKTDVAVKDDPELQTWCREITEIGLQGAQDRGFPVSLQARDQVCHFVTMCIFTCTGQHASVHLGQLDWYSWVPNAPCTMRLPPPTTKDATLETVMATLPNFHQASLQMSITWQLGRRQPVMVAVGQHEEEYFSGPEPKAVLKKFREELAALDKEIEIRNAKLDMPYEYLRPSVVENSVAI
Source text: Assay Provider: Holman, T.R., University of California, Santa Cruz Screening Center PI: Austin, Christopher P. Screening Center: NIH Chemical Genomics Center Human lipoxygenase 15hLO-1 is a member of the closely related lipoxygenase family of enzymes which catalyze the site-specific oxidation of arachidonic acid to various hormone precursor molecules and as such is a candidate for drug development in a variety of disease areas, such as cancer and inflammation. Inhibition of 15hLO-1 activity was screened by utilizing arachidonic acid as a substrate. The extent of hydroperoxide product formation was measured by a secondary chromogenic reaction in which xylenol orange (XO, Sigma-Aldrich, cat. number 39,818-7) reacts with the ferric ions produced from the reaction between the hydroperoxide and ferrous ions. The Fe(III)-XO complex is characterized with red-shifted absorbance at 560 nm. A purified preparation of human 15hLO-1 was supplied by Professor Ted Holman, University of California, Santa Cruz. This assay includes some confirmation and follow-up compounds for related primary screening assay AID 887.
Assay Protocol: Buffer: 25 mM Hepes pH 7.5, 0.01% Triton X-100. Reagents/Controls: Buffer in columns 3 and 4 as negative control (no enzyme). Substrate solution: 50 uM arachidonic acid (Sigma-Aldrich, St. Louis, MO) final concentration dispensed throughout the plate. Enzyme: 40 nM 15hLO-1 final concentration in columns 1, 2, 5-48. Column 1 is neutral (100% activity). Column 2 contained pin-transferred titration of NDGA (nordihidroguaiaretic acid, Sigma-Aldrich, N 5023, top concentration 10 mM in DMSO, then 1:2 dilution in duplicate). (Dilution factor: 23 nL into 4 uL.) Chromogenic detection reagent (divalent iron/xylenol orange, Fe-XO): 200 uM xylenol orange plus 300 uM ferrous ammonium sulfate prepared freshly in 50 mM sulfuric acid. Assay Steps: Three uL of enzyme were dispensed to 1536-well Greiner black clear bottom plates. Compounds and controls (23 nL) were transferred via Kalypsys PinTool. The plates were incubated for 15 min at room temperature, and then 1 uL of substrate solution was added to start the reaction. After room temperature incubation for 6 minutes, 4 uL of Fe-XO solution was added to each well followed by a short spin (1000 rpm, 15 sec) and the plates were then incubated for 30 min. The absorbance at 405 and 573 nm were measured using ViewLux (Perkin-Elmer) High-throughput CCD imager and absorbance protocol settings. The 573-to-405 absorbance ratio was used to compute reaction progress.

Row | SMILES | max response | Potency
1 | O=C(Cc1cc(=O)[nH][nH]1)N/N=C/C=C/c1ccccc1 | -11.2% (inactive) | 
2 | Cc1cc(/C=N/NC(=O)Cn2c3ccccc3c(=O)c3ccccc32)c(C)n1-c1ccccc1 |  | 11.2 µM (active)
3 | COc1ccc(OC)c(NC(=O)NC2(C(F)(F)F)Oc3ccccc3O2)c1 | -7.82% (inactive) | 
4 | CCOC(=O)c1c(NC(=O)CN2CCOCC2)sc2c1CCCC2 |  | 31.6 µM (active)
5 | CN(C)CCC(=O)c1ccc(Cl)cc1 | -16.6% (inactive) | 
6 | COc1ccccc1CNc1ncncc1-c1ccoc1 |  | 11.2 µM (active)
7 | Cc1ccc(-c2ccc(/C=C3\C(=O)ON=C3c3ccccc3)o2)c([N+](=O)[O-])c1 |  | 2.51 µM (active)
8 | COCCSc1ccccc1C(=O)NCc1ccco1 | -26.5% (inactive) | 
9 | COc1ccc(NC(=O)CSc2nc(O)cc(=O)n2-c2ccccc2OC)cc1 | -13.4% (inactive) | 
10 | COC(=O)c1ccc2c(c1)C(=O)N(C1CCCCC1)C2=O | -13.1% (inactive) | 
11 | COc1cccc(-c2nccc(NCc3ccccc3OC)n2)c1 |  | 11.2 µM (active)
12 | Clc1ccc(NNc2ccnc3cc(Cl)ccc23)cc1 | -9.48% (inactive) | 
13 | CCC(=O)N(Cc1cc(=O)[nH]c2ccccc12)C1CCCCC1 | -6.49% (inactive) | 
14 | CCCCn1c(Cc2ccccc2)n[nH]c1=S | -14.5% (inactive) | 
15 | Cc1noc(C)c1-c1nc(N(C)Cc2ccco2)c2ccccc2n1 | -25.4% (inactive) | 
16 | O=C(Nc1cccc(F)c1)N1CCCC2(CCN(C(=O)c3ccco3)CC2)C1 | -7.24% (inactive) | 
17 | O=C(C1=C(O)C(=O)N(Cc2ccco2)C1c1cccnc1)c1cc2ccccc2o1 (configuration not stated) | -10.1% (inactive) | 
18 | O=C(c1ccncc1)N1CCC2(CCCN(Cc3nccs3)C2)CC1 | -6.92% (inactive) | 
19 | O=C(Nc1nnc(-c2ccco2)s1)C1CCCCC1 | -11.3% (inactive) | 

Row | SMILES | max response | Potency
20 | COC(=O)c1ccc(C(=S)N2CCOCC2)cc1 |  | 15.8 µM (active)
21 | CCOc1ccc(NS(=O)(=O)c2ccc3[nH]cc(C(=O)N(CC)CC)c(=O)c3c2)cc1 | -12.4% (inactive) | 
22 | CC(=O)NCCNc1ncncc1-c1ccc(N(C)C)cc1 | -61.2% (inactive) | 
23 | CN1CCN(C(c2cccnc2)c2ccc3cccnc3c2O)CC1 (configuration not stated) | -27.2% (inactive) | 
24 | O=C1C2C3CCCC3=C3CCCC3C2C(=O)N1c1cccc(Cl)c1 (configuration not stated) |  | 14.1 µM (active)
25 | O=C(Nc1nnc(-c2ccccc2)o1)c1ccc(Cl)cc1 | -12.7% (inactive) | 
26 | COc1ccccc1-n1c(SCC(=O)Nc2ccc(C)cc2)nc(O)cc1=O | -8.11% (inactive) | 
27 | NC(=O)c1cccc2c3c([nH]c12)CCCC3 |  | 10 µM (active)
28 | Cc1c(N/C=C/C(=O)c2cccs2)c(=O)n(-c2ccccc2)n1C | -25.2% (inactive) | 
29 | Clc1ccc(-c2nnc(C3CCCCC3)o2)cc1 | -10.3% (inactive) | 
30 | Cc1cc(Nc2nnnn2-c2ccccc2)n(-c2ccc(Cl)cc2)n1 | -13% (inactive) | 
31 | CCCC(=O)NC(c1ccco1)c1cc(Cl)c2cccnc2c1O (configuration not stated) | -17.9% (inactive) | 
32 | c1csc(C2Nc3cccc4cccc(c34)N2)c1 |  | 8.91 µM (active)
33 | Cc1cccc(CNc2ncnc3ccc(-c4ccc5c(c4)OCO5)cc23)c1 | -24.2% (inactive) | 
34 | O=C(Nc1nc2n(n1)C(c1ccccc1)CC(c1ccc(Cl)cc1)N2)c1ccco1 (configuration not stated) | -20.1% (inactive) | 
35 | Cc1ccc(OCC(=O)Nc2ccc(N3CCCC3)cc2)cc1C |  | 15.8 µM (active)
36 | COc1cccc(-c2nc(NC3CCNCC3)c3ccccc3n2)c1 | -13.6% (inactive) | 
37 | Oc1ccc2ccccc2c1CNc1cnc2ccccc2c1 |  | 14.1 µM (active)
